According to PubChem BioAssay (NCI):
About 83,000 compounds went through this panel and 20% of them were active in at least one assay; those are over-represented in the sample as a whole.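 How to read the values: 0–100, growth inhibition (40 = 60% inhibited); 0, no net growth; -100 to 0, cell death (-40 = 40% of starting cells died; -100 = all dead).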 A number with no mark means an inactive call. Calls of active or inactive are those of the source. The calls were made as follows: active = growth percent below 10; inactive = the rest.

system: 786-0 renal; test: NCI-60 one-dose screen, 48 h (100 = growth as untreated, 0 = no growth, -100 = all killed); conditions: 10 µM unless noted

| Structure (SMILES) | growth |
| --- | --- |
| CCNC(=O)Oc1ccc(/C(=C(/C)Cc2ccc(OC)cc2)c2ccc(OCCN3CCCCC3)cc2)cc1 | 72.6% |
| COC(=O)C(Cc1ccccc1)NC(=O)c1ccc(NC(=O)c2[nH]c(C)c(Cl)c2Cl)c(OC(C)C)c1 (centres undefined) | 39.5% |
| Cc1ccc(S(=O)(=O)Oc2ccc3sc4cccc(NCCN(C)C)c4c(=O)c3c2)cc1 | -85.7% (active) |
| O=C(Nc1ncccc1OCc1ccccc1)NC1CCCCCC1 | 89.6% |
| CCNc1nc(O)c(/C=C2\C=Nc3ncccc32)s1 | 3.02% (active) |
| Ic1ccccc1I | 92% |
| CC1=C2[C@@H](CC1)[C@]1(C)O[C@@](C3CCCCC3)(C[C@H]1OC(=O)CO)[C@H]2OC(=O)/C=C/c1ccccc1 | 55.9% |
| Cc1ccc(-c2csc(NC(=O)c3ccccc3CN3C(=O)c4ccccc4C3=O)n2)cc1 | 95.8% |
| Oc1c(CN2CCCC2)cc(CSCc2ccccc2)c2cccnc12 | 6.65% (active) |
| Cc1ccc(-c2nc(SCc3nc4cc(Cl)c(Cl)cc4[nH]3)[nH]c(=O)c2C#N)cc1 | 94.5% |
| CC/C=C\CCC/C=C1/C(=O)C=C[C@@H]1C/C=C\CCCC(=O)OC | 69.3% |
| C=C1C(=O)O[C@H]2[C@H]1CC/C(Cn1cc(CCC)nn1)=C\CC[C@@]1(C)O[C@@H]21 | 3.66% (active) |
| CN(C)CCCC1(c2ccc(F)cc2)OCc2cc(-c3ccc4cc[nH]c4c3)ccc21 (centres undefined) | 78.1% |
| COc1ccc(CCN(CC(=O)N(CC(N)=O)C2CCC[C@@H]2OCc2ccccc2)C(=O)CN(C(=O)CN(CCc2ccc(Cl)cc2)C(=O)CN(C(=O)CN(C)Cc2ccccc2F)[C@H](C)C2CCCCC2)[C@H](C)C2CCCCC2)cc1OC (some centres undefined) | 44% |
